GSIS activator = GLuc luminescence reporter in INS-1E cells, primary screen for activators of glucose-dependent secretion of insulin; INS-1E GLuc reporter insulin secretion, 2-3 h; activation, % at 16.6 µM; hit rate 0.61% among 370,000;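 active = lowest replicate activation of at least 40%, so every replicate reaches that level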;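 note: 0% = median of neutral control wells and 100% = median of IBMX positive control wells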
Env fusion inh = blocks HIV Env-driven cell-cell fusion; HeLa-JRFL Env/CEM21 cell fusion, luciferase; inhibition, % at 12.3 µM; hit rate 1.1% among 360,000; AID 651610;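 active = mean replicate inhibition score of at least 50 and every replicate individually at or above 50; inconclusive = only one of the two criteria met; inactive = mean below 50 and not all replicates reaching 50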;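 note: 0% = plate neutral controls and 100% = maraviroc near 300 nM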
PAX8 reporter = lowers PAX8-driven luciferase in RMG-I cells. RMG-I TPO-luciferase reporter, SteadyGlo, 24 h. inhibition, % at 12.6 µM. hit rate 1.2% among 360,000. AID 652154;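 active = mean replicate inhibition at least 60% with every replicate also reaching 60%; inconclusive = only one of the two criteria is met; inactive = mean below 60% and not all replicates reaching 60%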;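 note: luciferase light reporting Pax8 driven TPO promoter activity; plate controls were median of neutral control wells for no effect and mitoxantrone controls for full effect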
EWS-Fli block = inhibitors of EWS/Fli oncoprotein transcriptional activity | A673 NR0B1-luciferase reporter, viability-normalised | inhibition, % at 12.6 µM | hit rate 0.67% among 350,000 | AID 651661;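 active = mean inhibition of at least 50% after viability correction, with every replicate also passing that limit; inconclusive = mean reaches 50% but only one of two replicates passes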;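 note: firefly luciferase signal divided by Alamar Blue viability fluorescence both relative to DMSO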
C2C12 statin = suppression of simvastatin myotoxicity; C2C12 myotubes + simvastatin, ATP luminescence, 48 h; scaled: DMSO 0, geranylgeraniol control 100; AID 602340; rescue of ATP level, % at 7.49 µM; hit rate 0.78% among 330,000;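 active = mean ATP rescue above about 67%, or every replicate alone reaching that limit, limit read from the data, passing the limit was not always enough; inconclusive = no clear call, values can overlap the other calls; inactive = mean under the limit and some replicate under it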;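 note: myotubes were challenged with 10 µM simvastatin during compound exposure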
miR-122 sensor = blocks miR-122 activity in Huh7 sensor cells | Huh7 miR-122 Renilla luciferase sensor, 48 h; neutral wells = 0, positive control = 100 | activation (reporter increase), % at 12.5 µM | hit rate 0.3% among 340,000;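 active = mean replicate activation score at least 90 and every replicate individually at or above 90; inconclusive = only one of the two criteria met; inactive = neither criterion met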;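 note: higher luciferase means less miR-122 activity so hits act as miR-122 inhibitors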
The depositor's hits bear a star; ? = inconclusive; · = no result shown; ! = not active in a repeat; [ ] = remark or other dose. This is a sample that favours compounds with a hit; in the whole collection about 3.1% have one here.

SMILES	GSIS activator	Env fusion inh	PAX8 reporter	EWS-Fli block	C2C12 statin	miR-122 sensor
Cc1cc(-n2c(C)cc(C(=O)CSc3ncnc4ccccc34)c2C)no1	·	51*	27	·	-5	3
COc1cc(Cn2c3ccc(NC(=O)CCc4ccccc4)cc3c(=O)n2C)ccc1F	-12	-129	38	54*	-52	15
COc1cccc(-c2ccc(C3[C@@H]4CN(C(=O)C5CC5)C[C@H]3N4)cc2)c1 (stereo partly drawn)	7	·	80*!	-13	·	·
Fc1ccc(C(c2nnnn2Cc2ccccc2)N2CCSCC2)cc1 (stereo not drawn)	-25	·	·	9	-31	·
Cc1sc2nc3ccc(N4CCCCC4)nn3c(=O)c2c1C	3	·	·	·	113*	-17
COc1ccc(NC(=O)CNS(=O)(=O)c2ccc(Cl)cc2)cc1	·	·	·	·	-1	-3
O=C(NC1CCCC1)[C@H]1[C@H](CO)[C@H]2Cn3c(ccc(-c4ccncc4)c3=O)[C@H]2N1CC1CC1	0	·	·	-1	0	·
CC(C)NC(=O)N(C)C[C@@H]1Oc2ccc(NC(=O)C3CC3)cc2CC(=O)N([C@@H](C)CO)C[C@@H]1C	9	59*[16.7 µM]	-2	2	31	3[16.7 µM]
COCC(=O)N1CC2(CN(C(=O)NC(C)C)C2)c2c(n(C)c3cc(OC)ccc23)[C@@H]1CO	14	·	·	-11	·	·
C[C@H](CO)N1C[C@H](C)[C@@H](CN(C)C(=O)Nc2ccccc2)Oc2ccc(NC(=O)Nc3ccc(F)cc3)cc2C1=O	3	0[16.7 µM]	·	-4	-1	-2[16.7 µM]
COc1ccc(NC(=O)Nc2ccc3c(c2)C(=O)N([C@H](C)CO)C[C@H](C)[C@@H](CN(C)Cc2ccc(C(F)(F)F)cc2)OCCCC[C@@H](C)O3)cc1	-25	0[16.7 µM]	44	8	12	-9[16.7 µM]
CCOc1ccc(C(=O)Nc2cc(-c3nc4ccccc4[nH]3)ccc2C)cc1[N+](=O)[O-]	·	·	·	·	-5	1
C[C@@H](NC(=O)C[C@H]1C=C[C@@H](NC(=O)Nc2ccc3c(c2)OCO3)[C@H](CO)O1)c1ccccc1	1	23[16.7 µM]	-11	-1	-10	-8[16.7 µM]
NC12CC3CC(C1)CC(CO)(C3)O2	·	·	·	·	111*	-2
CO[C@@H]1CN(C)C(=O)c2cc(NS(=O)(=O)c3ccc(C)cc3)ccc2OC[C@@H](C)N(Cc2nccs2)C[C@H]1C	-15	3[16.7 µM]	3	7	-6	·
O=C(CSc1nc2ccccc2c(=O)n1CC1CCCO1)NCc1ccccc1 (stereo not drawn)	143*	7	12	-3	-2	5
COc1ccc(-c2cc(=O)oc3c(C)c(O)ccc23)cc1	14	72*	26	-6	7	·
C=CC[C@@H](CC(=O)N(CCO)Cc1ccccc1)C(=O)N[C@@H](COC(=O)[C@@H](CC=C)Cc1ccc(F)cc1)Cc1ccccc1	-49	95*	43	2	5	-12
CC(C)NC(=O)Nc1ccc2c(c1)C(=O)N([C@H](C)CO)C[C@@H](C)[C@@H](CN(C)C(=O)Nc1ccc(C(F)(F)F)cc1)OCCCC[C@@H](C)O2	11	72*[16.7 µM]	8	28	·	-6[16.7 µM]
C[C@H](CO)N1C[C@H](C)[C@@H](CN(C)Cc2ccc3c(c2)OCO3)Oc2ccc(NC(=O)Cc3cn(C)c4ccccc34)cc2CC1=O	-34	5[16.7 µM]	15	13	19	-9[16.7 µM]
CC1CN(c2nc3ccccc3nc2C(C#N)C(=O)OC2CCCCC2)CC(C)O1 (stereo not drawn)	·	59*	·	·	4	2
CCN1CCN(CC(O)COC(C)C)CC1 (stereo not drawn)	6	-55	·	·	8	-6
Cc1ccc(N2C(N)=NC(N)=NC2(C)C)c(C)c1	·	·	·	·	110*	0
COc1ccc(C(=O)c2nc3c(n2O)CCCCC3)cc1	·	·	·	·	0	3
Cc1c(C(=O)N2CC3(CC(c4cccc(NC(=O)CC(c5ccccc5)c5ccccc5)c4)=NO3)C[C@@H]2C(N)=O)cc([N+](=O)[O-])cc1[N+](=O)[O-] (stereo partly drawn)	-7	17	65*	6	16	·
SMILES	GSIS activator	Env fusion inh	PAX8 reporter	EWS-Fli block	C2C12 statin	miR-122 sensor
COc1ccccc1S(=O)(=O)N1CC[C@H]2[C@@H](CO)N(C)c3ccc(-c4ccc(C#N)cc4)cc3[C@H]21	19	·	107*	9	-3	2[16.7 µM]
COc1ccc(S(=O)(=O)Nc2ccc3ccccc3c2)cc1C	-20	31	·	·	30	109*
COc1ccc([C@H]2CC(=O)C=C(c3ccccc3)C2)cc1OC	-2	-6	-5	12	80*	0
CSc1ccc(/C=C(/NC(=O)c2ccccc2)C(=O)NCCCn2ccnc2)cc1	21	-6	-5	4	-2	113*
CCOc1cc2[nH]c(=S)n(CCOC)c(=O)c2cc1OCC	·	-50	0	·	111*	0
COc1ccc(OCc2cccc(C(=O)Nc3cc(C)on3)c2)cc1	·	-43	96*	·	-35	1
O=C(C[C@H]1C[C@H]2c3cc(NS(=O)(=O)c4ccc(F)cc4)ccc3O[C@H]2[C@@H](CO)O1)NCc1ccccc1F	-12	83*[16.7 µM]	0	8	-1	5[16.7 µM]
C[C@H]1CN([C@@H](C)CO)C(=O)c2cc(NC(=O)C3CC3)ccc2O[C@H]1CN(C)C(=O)Nc1ccccc1	8	14[16.7 µM]	-11	-7	9	6[16.7 µM]
COc1ccc(-c2ccc(C3[C@H]4CNC[C@@H]3N4C(=O)Nc3ccccc3F)cc2)cc1 (stereo partly drawn)	-24	·	·	·	·	·
CCN(CC)c1ccc(/C=C/c2ccc3ccc(OC)cc3[n+]2CC)cc1	-93	40	83*	57*	-237	-25
O=C(O)CC1S/C(=N\N=C2CCCCCCC2)N(c2ccccc2)C1=O (stereo not drawn)	-7	-3	21	7	-3	-11
C/C=C/c1cnc2c(c1)C(=O)N([C@H](C)CO)C[C@H](C)[C@H](CN(C)Cc1cccc(C(=O)O)c1)O2	18	·	-14	-5	-4	-11[16.7 µM]
Cc1noc(C)c1NC(=O)N(C)C[C@@H]1Oc2c(NC(=O)Nc3ccc(C(F)(F)F)cc3)cccc2C(=O)N([C@H](C)CO)C[C@H]1C	·	·	·	-1	-1	-2[16.7 µM]
Cc1cnc(NC(=O)CSc2nnc(C)n2N)s1	·	·	130*	11	·	·
C[C@@H]1CN([C@H](C)CO)C(=O)c2cccc(NS(=O)(=O)c3cccs3)c2O[C@H]1CN(C)S(=O)(=O)c1ccc(F)cc1	11	13[16.7 µM]	-18	-6	-25	0[16.7 µM]
Cn1nnnc1Sc1ncnc2scc(-c3cccc(C(F)(F)F)c3)c12	47	-23	101*	12	-40	-10
COc1ccccc1C#Cc1ccc([C@@H]2[C@@H](CO)N(C(=O)C3CCCCC3)[C@H]2C#N)cc1	5	8[16.7 µM]	85*	10	-215	·
OC(c1ccccc1)(c1nc(-c2cccc(C(F)(F)F)c2)cs1)C(F)(F)F (stereo not drawn)	106*	10	-4	20	-7	17
CCCNC(=O)N1CC2(C1)CN(C(=O)c1cccnc1)[C@H](CO)c1[nH]c3cc(OC)ccc3c12	17	3[16.7 µM]	·	14	·	·
C[C@@H]1CCCCO[C@@H](CN(C)Cc2ccc(C(F)(F)F)cc2)[C@@H](C)CN([C@@H](C)CO)C(=O)c2cc(NS(=O)(=O)c3ccc(Cl)cc3)ccc2O1	5	7[16.7 µM]	91*	-9	·	2[16.7 µM]

Assay outcomes as filed in PubChem.
